In all, about 69,000 compounds went through this assay and about 8,600 (12%) showed an effect of 50% or more. The sample holds strong results, similar compounds and a random draw of the others, so the mix is not that of the screen.

Data on 55 molecules can be found in ChEMBL document CHEMBL4513216, “Probing the Open Global Health Chemical Diversity Library for Multistage-Active Starting Points for Next-Generation Antimalarials” (ACS Infect Dis, 2020).

This assay relates to Plasmodium berghei. Nature of the assay: Screen against P. berghei liver stage (PbLuc), transformed with Luciferase, at 10uM. The class given is functional, HepG2. The conditions noted are these: tested at 10 uM.
For `CN1C(=O)CC(c2ccccc2)C12CCN(CC1CCOCC1)CC2` (stereo not given), the INHIBITION came to -7.28%. For `Cc1ccc(-c2ncc(C(=O)NCCS(N)(=O)=O)s2)c(C)c1`, the INHIBITION stood at -37.3%. Next, `c1coc(CN2CCO[C@H]3[C@H](OCC4CC4)CC[C@@H]32)c1`: -2.27%; `O=c1[nH]c(NCCCO)nc2c1C1(CCCC1)Cc1ccccc1-2`: 64%.

On to `Cc1cccc(C(=O)Nc2c(C(N)=O)n[nH]c2C)c1C`, for which the INHIBITION is -41.9%. The value for `CC(C)c1noc(CCCC(=O)NCC2CCS(=O)(=O)C2)n1` (stereo not given) was 21.6%; that for `Clc1ccc(OCCN2CCN(CCn3cncn3)CC2)cc1` was 47.4%. Next, `O=C(NC1CC1)[C@H]1CC[C@@H]2[C@@H](CCN2CCOCc2ccccc2)O1`: 10.4%; `Cc1cccc(CN2CC[C@H]3CO[C@H](CNC(=O)N(C)C)[C@H]3C2)c1`: -4.88%. On to `CC(C)(C)c1nc(CN2CCOC(Cn3cncn3)C2)cs1` (stereo not given), for which the INHIBITION was determined as 44.3%. On to `O=C(COCc1ccccc1Cl)N1CCN(c2cnccn2)CC1`, for which the INHIBITION was found to be -9.51%. With `Cc1nc(N2CCN(C(=O)c3cccnc3)CC2)cc(-n2cccc2)n1`, the INHIBITION turned out to be 32.4%. `O=c1[nH]c(NCCO)nc2c1C1(CCCCC1)Cc1ccccc1-2`: the INHIBITION is 66.5%.

Take `O=C(NCCN1CCOC1=O)c1cc(-c2ccccc2)on1`: the INHIBITION was 30.2%.

Turning to `CN1C(=O)Cc2cc(-c3csc(CCN4CCOC4=O)n3)ccc21`, the INHIBITION is 19.2%.

Consider `CCCN1CCCC1c1nc(Cc2ccc(F)cc2)no1` (stereo not given), for which the INHIBITION is 23.5%. Next, `Cc1cc(NC(=O)NCCO)nn1-c1ccc(Cl)cc1Cl`: 60.5%. `OCCNc1cc(-c2nccnc2N2CCCC2)c2cc[nH]c2n1`: the INHIBITION is given as 37.7%. Next, `COc1ccccc1CN(CCCn1ccnc1)CC1CCOC1` (stereo not given): 43.4%; `CCN1CCC2(CC1)CN(C(=O)c1cccnc1)c1ccc(Cl)cc12`: 60.2%. Take `Cc1cccc2c1cnn2CCCNC(=O)c1cnn(C)c1`: the INHIBITION is -17.2%. The value for `Oc1ccc(N2CCC(Cc3ccccc3)CC2)nn1` was 83.8%; that for `CCc1noc(C2CCCCN2C(=O)c2ccoc2C)n1` (stereo not given) was 22.1%; that for `CCCN(CCC)c1ncc(S(=O)(=O)c2cccc(C)c2)c(N)n1` was 6.29%. The value for `CN1CCN(Cc2cn3c(n2)CN(C2CCOCC2)CC3)CC1` was 11.6%. The value for `Cc1cc(N2CCN(C(=O)c3cccnc3)CC2)nc(C)n1` was 6.26%; that for `CN1CC2(CCN(C(=O)Cn3ncc4ccccc4c3=O)CC2)OC1=O` was 36.3%.

As for `CCn1ncc(CN(C)C(=O)c2ccn(C)n2)c1C`, the INHIBITION is recorded as 30%. With `CCN(Cc1ccccc1)C(=O)c1cc(C2CCCN2C)ccn1` (stereo not given), the INHIBITION stood at -31%.

For the molecule `Cc1cnn(CC2CN(Cc3cccnc3)CCO2)c1` (stereo not given), the INHIBITION is listed as -7.81%. The value for `COCCN1C(=O)CCC12CCN(C(=O)CNC(C)=O)CC2` was -49.2%; that for `O=C1COC2(CCN(c3ncccn3)CC2)CN1Cc1ccccn1` was -6.21%; that for `COCC1CN(CC2CC2)Cc2nn(C)cc21` (stereo not given) was 55.7%. Next, `CCc1ccc(NC(=O)N2C[C@@H]3C[C@H](C(=O)NC(C)C)[C@H](C2)O3)cc1`: -31.1%; `Cc1cc(OC(F)F)c(C(=O)N2CCC(CN(C)C)CC2)s1`: -9.44%; `COC(=O)CCNC(=O)c1cccc(C(=O)N(C)c2ccccc2)c1`: 43.4%. For `CCn1ncc(Nc2[nH]cnc3nncc2-3)c1C`, the INHIBITION was determined as 31.2%. With `CCCn1ccc2ccc(NC(=O)N(C)CCOC)cc21`, the INHIBITION was determined as 20.5%.

With `COc1c(CNCc2ccnc(N3CCCCC3)c2)c(C)nn1C`, the INHIBITION came out at 87.3%. The value for `CS(=O)(=O)NCc1cnc2n1CCN(Cc1ccccn1)CC2` was 41.2%. Turning to `Cc1noc(C)c1CC(=O)NCCc1cccs1`, the INHIBITION was found to be -26.9%. On to `Cc1nnc(C2CCN(C(=O)c3ccc4[nH]ccc4c3)CC2)s1`, for which the INHIBITION is given as -5.64%.

As for `O=C(NCC1CC1)[C@H]1CN(Cc2nccs2)C[C@H]2OCC[C@@H]12`, the INHIBITION is listed as 17.7%.

For `O=C(NCCc1ccccn1)[C@@]12CCO[C@@H]1CCN(c1ncccn1)C2`, the INHIBITION is recorded as 34.6%. For `Cc1ccn(-c2ccccc2NCc2scnc2C)n1`, the INHIBITION worked out at 58.3%.

In the case of `O=C(CN1CCSC(c2ccccc2)C1)NCc1ccccn1` (stereo not given), the INHIBITION worked out at 31.9%. Next, `N#Cc1cccnc1N1CCCC(CO)(Cc2ccc(F)cc2)C1` (stereo not given): 85.5%; `c1ccc(-c2ccc3nc(C4CCN(CC5CC5)CC4)nn3c2)cc1`: 6.8%. `COCC1COCCC12CCN(S(=O)(=O)c1cccnc1)CC2` (stereo not given): the INHIBITION worked out at 36.5%. The value for `O=C(NCc1nnc2n1CCC2)N1CCc2sccc2C1` was -8.11%; that for `O=C(c1ccsc1)N1CCc2nnc(COc3cncnc3)n2CC1` was 53.9%; that for `O=C(Nc1ncc[nH]1)c1cc(-c2cccnc2)n[nH]1` was 57%. Next, `COc1ccc(Cl)cc1S(=O)(=O)N(C)CC(N)=O`: 23.5%; `CCCNC(=O)c1cccc2ncccc12`: 26.7%; `Cc1ncccc1C(=O)Nc1cccc(Cn2ccccc2=O)c1`: 38.5%.
